# In PubChem BioAssay (EPA / NIEHS):
# Active and inactive are the calls of the source. How the source made its calls: active means hit-call score of the fitted dose curve at least 0.9, where 1 is the maximum; inactive means score below 0.9.
# Columns and labels:
# [1] = ATG_NFI_CIS: Attagene CIS-FACTORIAL HepG2 Assay for human Nuclear Factor I (NFI) (AID 2282989); settings: HepG2 cis-regulatory reporter, NFI response element transcription; actives raise or lower the signal
# How it was run: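 Endogenous TF activity in HepG2 cells transiently transfected with cis-element-driven multiplexed reporter units, read 24 h after dosing. Reporter mRNA quantified by RT-PCR, 6-FAM labelling, HpaI digestion and capillary electrophoresis; bidirectional fit versus DMSO.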
# [2] = molecular target: Myc proto-oncogene protein (Homo sapiens) (UniProt P01106); assay: ATG_Myc_CIS: Attagene CIS-FACTORIAL HepG2 Assay for human Myelocytomatosis (Myc) Proto-Oncogene Transcription Factor (AID 2282990); settings: HepG2, Attagene cis-reporter transcription factor activity; actives raise or lower the signal
# How it was run: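 HepG2 cells transiently transfected with multiple cis-promoter-driven reporter transcription units, so endogenous TF activity is read. After 24 h compound exposure, reporter mRNA was quantified by RT-PCR, 6-FAM labelling, HpaI digestion and capillary electrophoresis; bidirectional fit versus DMSO.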
# [3] = ATG_NF_kB_CIS: Attagene CIS-FACTORIAL HepG2 Assay for human Nuclear Factor Kappa B (NF-kB) (AID 2282991); settings: HepG2 Attagene cis-factorial NF-kB reporter mRNA; actives raise or lower the signal
# How it was run: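 Fluorescence of labelled RT-PCR products separated by capillary electrophoresis gives reporter mRNA levels from transfected HepG2 cells exposed 24 h; values are fitted in both directions relative to DMSO.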
# [4] = ATG_NRF2_ARE_CIS: Attagene CIS-FACTORIAL HepG2 Assay for human Nuclear Factor Erythroid 2 Related Factor 2 (NFR2) response to Antioxidant Response Elements (ARE) (AID 2282992); settings: HepG2 Attagene ARE/NRF2 reporter, transcription factor activity; actives raise or lower the signal
# How it was run: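 Fluorescence intensity of reporter-specific cDNA fragments, separated by capillary electrophoresis, reflects mRNA induction in transfected HepG2 cells at 24 h. Activity is fitted bidirectionally, DMSO serving as baseline.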
# [5] = ATG_Oct_MLP_CIS: Attagene CIS-FACTORIAL HepG2 Assay for human Octamer-Binding Transcription Factor (Oct) (AID 2282993); settings: HepG2 Attagene cis-factorial Oct reporter, mRNA; actives raise or lower the signal
# How it was run: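 HepG2 cells transiently transfected with cis-element-driven reporter transcription units (endogenous TF activity); 24 h compound exposure. Reporter mRNA quantified by RT-PCR, 6-FAM labelling, HpaI digestion and capillary electrophoresis; bidirectional fit versus DMSO baseline.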
# [6] = molecular target: Cellular tumor antigen p53 (Homo sapiens) (UniProt P04637); assay: ATG_p53_CIS: Attagene CIS-FACTORIAL HepG2 Assay for human p53 Transcription Factor (AID 2282994); settings: HepG2 p53 cis-element reporter, Attagene mRNA; actives raise or lower the signal
# How it was run: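 Transiently transfected HepG2 (multiple cis reporter transcription units); exposure 24 h; reporter RNA via RT-PCR, 6-FAM extension, 2 h HpaI digest at 37 C, CE detection; DMSO baseline.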
# Sequence of Myc proto-oncogene protein (Homo sapiens) (P01106 whole entry, looked up): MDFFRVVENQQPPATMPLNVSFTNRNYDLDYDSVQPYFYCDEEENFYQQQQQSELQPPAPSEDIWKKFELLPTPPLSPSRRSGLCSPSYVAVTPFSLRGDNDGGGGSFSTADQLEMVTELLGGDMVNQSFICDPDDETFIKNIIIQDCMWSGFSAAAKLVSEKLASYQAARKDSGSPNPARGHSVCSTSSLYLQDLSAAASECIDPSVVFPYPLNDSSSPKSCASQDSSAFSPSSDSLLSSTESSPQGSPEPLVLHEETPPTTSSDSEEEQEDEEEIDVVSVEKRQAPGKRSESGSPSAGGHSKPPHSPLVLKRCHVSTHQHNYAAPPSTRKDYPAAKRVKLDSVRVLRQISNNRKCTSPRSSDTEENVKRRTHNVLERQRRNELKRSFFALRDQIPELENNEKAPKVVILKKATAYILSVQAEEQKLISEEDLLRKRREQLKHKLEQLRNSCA
# Sequence of Cellular tumor antigen p53 (Homo sapiens) (P04637 whole entry, looked up): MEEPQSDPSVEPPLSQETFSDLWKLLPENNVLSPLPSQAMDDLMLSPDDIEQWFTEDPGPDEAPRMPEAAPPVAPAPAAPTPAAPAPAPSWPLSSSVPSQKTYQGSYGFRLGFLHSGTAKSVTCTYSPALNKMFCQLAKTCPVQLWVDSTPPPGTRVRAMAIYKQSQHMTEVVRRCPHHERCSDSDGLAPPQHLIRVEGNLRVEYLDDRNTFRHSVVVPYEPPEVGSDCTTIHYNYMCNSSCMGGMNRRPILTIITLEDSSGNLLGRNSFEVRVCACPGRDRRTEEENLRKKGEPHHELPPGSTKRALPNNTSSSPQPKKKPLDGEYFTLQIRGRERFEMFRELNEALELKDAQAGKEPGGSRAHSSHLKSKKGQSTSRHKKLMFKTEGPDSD
Structure (SMILES),outcome [1],outcome [2],outcome [3],outcome [4],outcome [5],outcome [6],AC50 [3],AC50 [4],AC50 [2],AC50 [6],AC50 [5]
NC(=O)OCC(COC(N)=O)c1ccccc1,inactive,inactive,inactive,inactive,inactive,inactive,–,–,–,–,–
NC(=O)N=NC(N)=O,inactive,inactive,inactive,inactive,inactive,inactive,–,–,–,–,–
O=C1c2ccccc2C(=O)C1c1nc2ccccc2c(Br)c1O,inactive,inactive,–,–,inactive,inactive,28.4 µM (active),1.83 µM (active),–,–,–
C(=CC=Nc1ccccc1)C=CNc1ccccc1,inactive,inactive,inactive,–,inactive,inactive,–,49.4 µM (active),–,–,–
C=C[Si](C)(C)O[Si](C)(C)C=C,inactive,inactive,inactive,inactive,inactive,inactive,–,–,–,–,–
C=C(C)CCO,inactive,inactive,inactive,inactive,inactive,inactive,–,–,–,–,–
[Cl][Nd]([Cl])[Cl],inactive,inactive,inactive,inactive,inactive,inactive,–,–,–,–,–
O=C(C(Cl)Cl)N1CCOC12CCCCC2,inactive,–,inactive,–,inactive,inactive,–,7.52 µM (active),8.87 µM (active),–,–
O=S(=O)(O)c1cc(S(=O)(=O)O)c2ccc3c(S(=O)(=O)O)cc(S(=O)(=O)O)c4ccc1c2c43,inactive,inactive,inactive,inactive,inactive,inactive,–,–,–,–,–
Cc1cccc(N(C)C(=S)Oc2ccc3ccccc3c2)c1,inactive,inactive,inactive,–,inactive,inactive,–,19.8 µM (active),–,–,–
C[C@]12CCC(=O)C=C1CC[C@@H]1[C@@H]2C(=O)C[C@@]2(C)[C@H]1CC[C@]2(O)C(=O)CO,inactive,inactive,inactive,inactive,inactive,inactive,–,–,–,–,–
OCCCS,inactive,inactive,inactive,inactive,inactive,inactive,–,–,–,–,–
CC(=O)Oc1ccc(C)cc1,inactive,inactive,inactive,–,inactive,inactive,–,19.6 µM (active),–,–,–
CCOC(=O)CC(C(C)=O)C(C)=O,inactive,inactive,inactive,inactive,inactive,inactive,–,–,–,–,–
CC(=O)CC(N)=O,inactive,inactive,inactive,inactive,inactive,inactive,–,–,–,–,–
CCC(CC)C(=O)O,inactive,inactive,inactive,inactive,inactive,inactive,–,–,–,–,–
CC(C)C1=CC2=CC[C@@H]3[C@](C)(CCC[C@@]3(C)C(=O)O)[C@H]2CC1,inactive,inactive,–,–,inactive,inactive,157 µM (active),19.8 µM (active),–,–,–
Cc1cc(C)c(C)c(O)c1,inactive,inactive,inactive,inactive,inactive,inactive,–,–,–,–,–
OC1CCCCCCCCCCC1,inactive,inactive,inactive,inactive,inactive,inactive,–,–,–,–,–
CCCOCCOCCOCCO,inactive,inactive,inactive,inactive,inactive,inactive,–,–,–,–,–

Structure (SMILES),outcome [1],outcome [2],outcome [3],outcome [4],outcome [5],outcome [6],AC50 [3],AC50 [4],AC50 [2],AC50 [6],AC50 [5]
C=C1C2CCC(C2)C1(C)C (stereo not drawn),inactive,inactive,inactive,inactive,inactive,inactive,–,–,–,–,–
CCC(Cc1ccccc1)(C(=O)c1ccc(N2CCOCC2)cc1)N(C)C (stereo not drawn),inactive,inactive,inactive,–,inactive,inactive,–,37.2 µM (active),–,–,–
[Cl][Bi]([Cl])([c]1ccccc1)([c]1ccccc1)[c]1ccccc1,inactive,inactive,–,–,inactive,–,0.463 µM (active),0.999 µM (active),–,6.07 µM (active),–
CCCNC(=O)NS(=O)(=O)c1ccc(Cl)cc1,inactive,inactive,inactive,inactive,inactive,inactive,–,–,–,–,–
COC(=O)/C=C/C(C)=C\C=C\C(C)=C\C=C\C=C(C)\C=C\C=C(C)\C=C\C(=O)O,inactive,inactive,inactive,–,inactive,inactive,–,67.9 µM (active),–,–,–
NCCCN1CCN(CCCN)CC1,inactive,inactive,inactive,–,inactive,inactive,–,81.2 µM (active),–,–,–
CCCCCCCC(C)=O,inactive,inactive,inactive,inactive,inactive,inactive,–,–,–,–,–
CC(C)(C)c1n[nH]c(=O)n(N)c1=O,inactive,inactive,inactive,inactive,inactive,inactive,–,–,–,–,–
CCCCCCCCCCCCCCCCCC#N,inactive,inactive,inactive,inactive,inactive,inactive,–,–,–,–,–
CCOCC(=O)O,inactive,inactive,inactive,inactive,inactive,inactive,–,–,–,–,–
ON(Cc1ccccc1)Cc1ccccc1,inactive,inactive,inactive,inactive,inactive,inactive,–,–,–,–,–
CC(C)CCCCCOC(=O)CCS,inactive,inactive,inactive,inactive,inactive,inactive,–,–,–,–,–
Nc1ccc(Cl)cc1Cl,inactive,inactive,inactive,inactive,inactive,inactive,–,–,–,–,–
c1ccc(CCCc2ccncc2)cc1,inactive,inactive,inactive,–,inactive,inactive,–,45.4 µM (active),–,–,–
CC(C)c1ccc(C#N)cc1,inactive,inactive,inactive,inactive,inactive,inactive,–,–,–,–,–
CCOC(=O)[C@H](C)O,inactive,inactive,inactive,–,inactive,inactive,–,26.7 µM (active),–,–,–
CC(C)COC(=O)C=Cc1ccccc1,inactive,inactive,inactive,–,inactive,inactive,–,18.4 µM (active),–,–,–
CCOc1ccc(N)c([N+](=O)[O-])c1,inactive,inactive,inactive,inactive,inactive,inactive,–,–,–,–,–
O=S(=O)(O)c1ccc2cc(O)c(S(=O)(=O)O)cc2c1,inactive,inactive,–,–,inactive,–,120 µM (active),46.6 µM (active),–,182 µM (active),–
Nc1ccc(N=Nc2ccccc2)c(N)n1,inactive,inactive,inactive,–,–,inactive,–,15.3 µM (active),–,–,69.7 µM (active)

Structure (SMILES),outcome [1],outcome [2],outcome [3],outcome [4],outcome [5],outcome [6],AC50 [3],AC50 [4],AC50 [2],AC50 [6],AC50 [5]
CC(=O)[C@H]1[C@H](C#N)C[C@H]2[C@@H]3CC=C4C[C@@H](O)CC[C@]4(C)[C@H]3CC[C@@]21C,inactive,inactive,inactive,inactive,inactive,inactive,–,–,–,–,–
CC1(C)[C@H]2CC[C@]1(C)C(=O)C2,inactive,inactive,inactive,inactive,inactive,inactive,–,–,–,–,–
Cn1c([N+](=O)[O-])cnc1COC(N)=O,inactive,inactive,inactive,inactive,inactive,inactive,–,–,–,–,–
O=C(O)c1ccccc1Nc1cccc(C(F)(F)F)c1,inactive,inactive,inactive,–,inactive,inactive,–,27.3 µM (active),–,–,–
CCCCC/C=C\CCC=O,inactive,inactive,inactive,inactive,inactive,inactive,–,–,–,–,–
COCC(C)N (stereo not drawn),inactive,inactive,inactive,inactive,inactive,inactive,–,–,–,–,–
O=C1CCCC1,inactive,inactive,inactive,inactive,inactive,inactive,–,–,–,–,–
O=C(Oc1ccccc1)c1ccc2ccccc2c1O,inactive,inactive,–,–,–,inactive,100 µM (active),18.3 µM (active),–,–,49 µM (active)
CCC(CO)CO,inactive,inactive,inactive,inactive,inactive,inactive,–,–,–,–,–
N=c1ccn2c(n1)O[C@H]1[C@H](O)[C@@H](CO)O[C@H]12,inactive,inactive,inactive,inactive,inactive,inactive,–,–,–,–,–
COc1ccc(C(Cl)=C(c2ccc(OC)cc2)c2ccc(OC)cc2)cc1,inactive,inactive,inactive,inactive,inactive,inactive,–,–,–,–,–
CC(=O)NS(=O)(=O)c1ccc(N)cc1,inactive,inactive,inactive,inactive,inactive,inactive,–,–,–,–,–
Cc1ccc(C2OC[C@@H]3OC(c4ccc(C)cc4)O[C@H]([C@H](O)CO)[C@@H]3O2)cc1 (stereo partly drawn),inactive,inactive,inactive,–,inactive,inactive,–,100 µM (active),–,–,–
COC(=O)/C=C\C(=O)O,inactive,inactive,inactive,–,inactive,inactive,–,43.3 µM (active),–,–,–
OCCN(CCO)c1ccccc1,inactive,inactive,inactive,inactive,inactive,inactive,–,–,–,–,–
CCCCCCOc1cc(C)c(O)c(C)c1C,inactive,inactive,–,–,inactive,inactive,16.5 µM (active),7.78 µM (active),–,–,–
C=CCCCCCCCCC(=O)OCCCC,inactive,inactive,inactive,inactive,inactive,inactive,–,–,–,–,–
CCc1nccnc1C,inactive,inactive,inactive,inactive,inactive,inactive,–,–,–,–,–
